The source of these data is PubChem BioAssay AID504332 (National Center for Advancing Translational Sciences (NCATS), 2011).

Out of some 350,000 compounds screened, about 31,000 (8.9%) were called active. Not shown: some 15% with an inconclusive outcome. The entries come from a sample that favours actives as a whole. Values without a mark were called inactive. Calls follow the shape of the dose curve; as a rule, active = well fitted inhibition curve with a large enough effect; inconclusive = small, poorly fitted or top-dose-only effect; inactive = no such curve, though single readings can be large or run the other way.
% is scaled to controls: 0 for no effect and ±100 for the full control effect; potency is read from the fitted curve at half-maximal effect.

Histone-lysine N-methyltransferase EHMT2 (Homo sapiens), sequence (Q96KQ7 913-1193 limits assumed): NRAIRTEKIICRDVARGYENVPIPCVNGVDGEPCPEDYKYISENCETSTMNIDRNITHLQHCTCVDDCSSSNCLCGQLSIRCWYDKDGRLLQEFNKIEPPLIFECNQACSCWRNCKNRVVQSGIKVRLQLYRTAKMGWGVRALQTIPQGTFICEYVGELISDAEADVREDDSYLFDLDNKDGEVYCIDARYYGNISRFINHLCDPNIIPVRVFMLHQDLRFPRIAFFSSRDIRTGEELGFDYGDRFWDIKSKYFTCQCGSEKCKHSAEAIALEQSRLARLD

In this test the target is Histone-lysine N-methyltransferase EHMT2 (Homo sapiens) (UniProt Q96KQ7). The experiment in a line: qHTS Assay for Inhibitors of Histone Lysine Methyltransferase G9a. Also: nearly all actives have a fitted effect of over 75% in size. Conditions: G9a H3K9 monomethylation, AlphaScreen, 2 h; series mostly up to 59 µM; activity, negative = inhibition: at the top concentration. In outline:
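Using a bead-based AlphaScreen, monomethylated H3K9 product from 2 h room-temperature reactions (G9a 20 nM, peptide 500 nM, SAM 20 uM) was detected with 0.5 ug/mL rabbit anti-H3K9me1 antibody.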
In general terms: Quantitative high-throughput screening tests each substance at several concentrations.
As for `Cc1csc2nc(COC(=O)c3ccc(NC(=O)COc4ccccc4F)cc3)cc(=O)n12`, the “activity, negative = inhibition” value was 6.31% [at 12.7 µM].
Regarding `CSc1ccccc1-c1nnc(NC(=O)c2ccc3c(c2)OCCO3)o1`, the “activity, negative = inhibition” value was 64.6%.
For the compound `Cc1cc(OC(C)C(=O)Nc2sc3c(c2C(N)=O)CCCC3)ccc1Cl` (stereo not drawn), the “activity, negative = inhibition” value was 4.83%.
For `O=C(CN1CCN(CC(=O)Nc2ccc3c(c2)OCO3)CC1)Nc1ccc(F)cc1`, the activity, negative = inhibition was -4.1% [at 2.33 µM].
Regarding `Cc1cccc(-n2ncc(C(=O)N3CCc4ccccc4C3)c2C2CCN(C(=O)OC(C)(C)C)CC2)c1`, the “activity, negative = inhibition” value is -1.5%.
Same read-out and setting: the value for `Cc1ccc(-c2cc(C(F)(F)F)c(C#N)c(SCC(=O)Nc3ccccc3)n2)cc1` was 6.72%.
On to `O=C1OC(C(=O)Nc2cccc(Br)c2)Cc2ccccc21` (stereo not drawn), for which the “activity, negative = inhibition” value is 6.55%.
Take `O=C(NCCN1CCOCC1)/C(=C/c1ccc(F)cc1)NC(=O)c1ccccc1`: the “activity, negative = inhibition” value is 8.68% [at 102 µM].
Take `CN(C)c1ccc(/C=N/NC(=O)c2ccc(Cn3cc(Br)cn3)o2)cc1`: the Potency was 39.8 µM (active).
For `O=C(c1cccnc1)N(c1cc2sc(=O)oc2c2ccccc12)S(=O)(=O)c1ccccc1`, the Potency was 1.12 µM (active).
On to `CCN1CCC2(CC1)N=C(c1ccc(F)cc1)C(=S)N2C(=O)c1ccc(C)cc1`, for which the Potency was 10 µM (active).
Consider `NC(=O)C1CCN(C(=O)c2cccc(NC(=O)c3nsc4ccccc34)c2)CC1`, for which the “activity, negative = inhibition” value was 1.5%.
As to `C/C(=N\NC(=O)c1cccnc1)c1ccc(-c2ccccc2)cc1`, the activity, negative = inhibition was 3.29% [at 102 µM].
In the case of `COc1cc(C(=S)NCc2ccccc2)cc(Br)c1O`, the Potency was 2.51 µM (active).
Consider `CCCCCn1c(CCNC(=O)c2ccc(F)cc2)nc2ccccc21`, for which the “activity, negative = inhibition” value was 5.58%.
As for `COc1ccc(CCNC(=O)CCNS(=O)(=O)c2cc(Br)cnc2N)cc1OC`, the “activity, negative = inhibition” value is 4.51%.
Same read-out and setting: with `Cc1cc(C)c(-c2n[nH]c3c2C(c2ccccc2F)N(CCO)C3=O)c(O)c1` (stereo not drawn) the figure was 19.7%.
On to `O=C(c1ccncc1)c1ccc([N+](=O)[O-])cc1`, for which the activity, negative = inhibition was -22.8% [at 102 µM].
With `Cc1ccc(S(=O)(=O)N2CCC(C(=O)OCC(=O)N3CC(=O)Nc4ccccc43)CC2)cc1`, the “activity, negative = inhibition” value was 5.96%.
In the case of `O=C(COC(=O)CNC(=O)C1CCCCC1)Nc1cccc(F)c1`, the “activity, negative = inhibition” value is -1.37% [at 12.7 µM].
Same read-out and setting: the value for `NC(=S)N/N=C/c1ccc([N+](=O)[O-])cc1` was 1.02% [at 102 µM]; that for `O=S(=O)(NCCS(=O)(=O)N1CCN(c2ccccc2)CC1)c1ccc(Cl)cc1` was -10.1%.
`NC(N)=N/N=C/c1ccc(OCc2ccc(Cl)cc2Cl)cc1`: the Potency was 50.1 µM (active).
With `CCCn1c(NCc2ccccc2F)nc2ccccc21`, the “activity, negative = inhibition” value is 12.8%.
Turning to `CCN(CC)c1ccc(NC(=O)c2ccc(Cl)nc2)cc1`, the Potency was 10 µM (active).
As to `CCC(C)Nc1oc(-c2ccc(COc3ccc(Cl)cc3)o2)nc1C#N` (stereo not drawn), the “activity, negative = inhibition” value was -37.3%.
As for `COC(=O)CN1C(=O)[C@H]2[C@@H](/C=C/c3ccccc3)N3C(=O)CN(Cc4ccccc4)C(=O)[C@@]3(Cc3ccccc3)[C@H]2C1=O`, the activity, negative = inhibition is 22.8% [at 102 µM].
Consider `CN(C(=O)COc1ncnc2c1cnn2-c1ccccc1)C1CCCCC1`, for which the “activity, negative = inhibition” value was 25.1% [at 0.0925 µM].
